# Vaccinia Venus – qHTS for Stage-Specific Inhibitors of Vaccinia Orthopoxvirus: Venus Reporter Primary qHTS; Vaccinia virus Venus reporter expression, fluorescence; Potency, µM (titrated, usually from 36.5 µM), for inactives: top-dose activity change, negative = inhibition, hits mostly inhibitors; 330,000 tested, 0.46% active; AID 720580, 2013; calls by dose curve; tested in A549 cells; further: potency means the concentration at half of the fitted maximal effect; nearly all actives have a fitted effect of over 30% in size
# HCV inhibitor – qHTS Assay for Inhibitors of Hepatitis C Virus (HCV) | Huh7.5.1 HCVcc-Cre infection, luciferase reporter, 44 h | Potency, µM (series often up to 41.8 µM), inactives show top-dose activity change, negative = inhibition, usual class: inhibitors | 340,000 tested, 3.4% active | AID 651820, 2012; further: potency means the concentration at half of the fitted maximal effect
#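 Whole-lifecycle infectious HCVcc-Cre system; cells 1,000/well, compound then virus (~0.5 moi) added 4 h after plating, 44 h culture. Luciferase read 15 sec following 15 min substrate incubation, room temp.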
# VACV mCherry inh – qHTS for Stage-Specific Inhibitors of Vaccinia Orthopoxvirus: mCherry Reporter Primary qHTS | AID 720579, 2013 | Vaccinia virus mCherry reporter infection, fluorescence | Potency, µM (series often up to 36.5 µM), without a hit: at the highest dose activity change, negative = inhibition, hits mostly inhibitors | 310,000 tested, 0.63% active; calls by dose curve; tested in A549 cells; further: potency means the concentration at half of the fitted maximal effect; nearly all actives have a fitted effect of over 35% in size
# HCMV antiviral – qHTS Assay for inhibitors of the human cytomegalovirus (HCMV); AID 1259415, 2018; HFF cells, HCMV-luciferase reporter, 72 h; stronger effect = lower value; 410,000 tested, 4.5% active; activity change, negative = inhibition, % at 57.5 µM; in the data active means activity change below about -60%; inconclusive means no clear call, values can overlap the other calls; inactive means above about -39%
#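 Luciferase read-out from HCMV-luciferase-infected HFFs (MOI 1 PFU/cell) 72 h post infection at 37C; compounds added after 16 h cell attachment; activity normalized between buffer-only basal and Salinomycin (10uM) inhibitor controls.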
# Sm TGR block – qHTS Assay for the Inhibitors of Schistosoma Mansoni Peroxiredoxins. Schistosoma mansoni thioredoxin glutathione reductase (TGR), Q962Y6. purified TGR, DTNB reduction, TNB absorbance 405 nm. Potency, µM (doses to about 114 µM), without a hit: at the highest dose activity change, negative = inhibition, usual class: inhibitors. 360,000 tested, 3% active. AID 485364, 2010; further: potency means the concentration at half of the fitted maximal effect; nearly all actives have a fitted effect of over 60% in size
#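 Kinetic colorimetric format: TGR-catalysed, NADPH-driven DTNB reduction monitored via TNB absorbance. Enzyme dispensed at 20 nM; compound exposure 15 min at room temperature before reaction start.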
# FMDV antiviral – High Throughput Screening for Foot and Mouth Disease Virus Antivirals | Potency, µM (top dose mostly 57.9 µM), inactives show at the top dose activity change, negative = inhibition, actives largely listed as inhibitors | 410,000 tested, 1.2% active | FMDV antiviral cell-based qHTS; calls by dose curve; tested in HEK293T cells; further: read-out not given here; potency means the concentration at half of the fitted maximal effect; nearly all actives have a fitted effect of over 45% in size
# * marks the source's active call; other numbers are inactive results; i = inactive; u = inconclusive; x = no result shown. Only some compounds are listed: those with a hit (about 9.3% of all), similar ones and a draw of the others. Unless noted, the call rests on the fitted dose curve; in most records, active means well fitted curve in the direction sought with a large enough effect; inconclusive means small, poorly fitted or top-dose-only effect, or another doubt; inactive means no such curve, though single readings can be large; an effect the other way counts as inactive or inconclusive. On the % scale 0 is the no-effect control and ±100 the full control effect.
SMILES,Vaccinia Venus,HCV inhibitor,VACV mCherry inh,HCMV antiviral,Sm TGR block,FMDV antiviral
O=C(CC(Nc1ccc(F)cc1)C(=O)OCC(=O)c1cccs1)c1ccccc1 (stereo not given),-4%,6%,-16%,47,8.9µM*,59%
O=C(NCc1cccs1)C1CCN(S(=O)(=O)N2CCCC2)CC1,-13%,21%,-12%,26,-16%,x
CC(C)CCNC(=O)C(c1ccc(O)cc1)N(C(=O)C1COc2ccccc2O1)c1cccc(O)c1 (stereo not given),-14%,-25%,i,-63*,u,1%
CCCOc1cc(NCc2ccccc2)c2ncn(C(C)C)c2c1,u,u,u,16,3%,-18%
CC(O)CNCCCOc1ccc(Cl)cc1C(C)(C)C (stereo not given),-18%,11µM*,-18%,1,7%,-20%
COc1ccc(CNC(=O)c2ccc(N3CCC4(CC3)CC(c3ccc(Cl)cc3)=NO4)c([N+](=O)[O-])c2)cc1,-21%,0.89µM*,-1%,u,x,u
O=C1N=C(N2CCN(c3ccccc3)CC2)S/C1=C/c1cccs1,8%,0%,i,2,0%,14%
COc1ccc(C[C@H]2CN3C(=NC[C@@H]3Cc3ccc(O)cc3)N2CCNC(=O)c2ccc(C)c(Br)c2)cc1,u,-19%,u,52,-2%,-29%
O=C(CN1CCN(c2ccc(F)cc2)CC1)N1N=CCC1c1ccccc1 (stereo not given),2%,11µM*,i,-13,2%,x
COC(=O)c1ccc(NC(=O)c2c(NCc3ccc(OC)c(OC)c3)sc3c2CCCC3)cc1,-20%,x,-7%,-67*,-32%,-1%
CC(=O)c1sc(C(=O)O)c(-c2ccco2)c1-c1ccco1,x,6%,x,14,20µM*,2%
NC(=O)c1c(NC(=O)CSc2nnc(-c3ccco3)n2-c2ccccc2)sc2c1CCC2,x,-16%,x,-1,22µM*,u
O=C(N/N=C\c1c(O)ccc2ccccc12)c1ccc(S(=O)(=O)N2CCCCC2)cc1,0%,5µM*,-9%,-103*,-1%,-12%
COc1ccccc1OCC(O)CNCc1ccc2c(c1)OCO2 (stereo not given),-9%,0%,-15%,25,-11%,-1%
CC(C)c1c(O)c(-c2cc3c(c(C(C)C)c2O)CCC2C(C)(C)CCC[C@@]32C)cc2c1CCC1C(C)(C)CCC[C@@]21C (stereo not given in full),-9%,x,i,x,x,-6%
CC1=CC(C)(C)Nc2ccc(OC(=O)CN3C(=O)c4cccc5cccc(c45)C3=O)cc21,19%,u,-5%,-78*,u,u
CCCOC(=O)C1=C(C)NC2=C(C(=O)C(C(=O)OC)C(C)C2)C1c1ccc(N(CC)CC)cc1 (stereo not given),-21%,10µM*,-19%,33,-18%,8%
CCN(C(=O)CSc1nc2ccccc2nc1Cc1ccccc1OC)c1ccccc1,-6%,x,-16%,-18,-5%,37%
O=C(NCCc1ccc(Cl)cc1)c1ccc(CS(=O)(=O)Cc2ccccc2F)o1,-10%,x,-21%,-37,-26%,40µM*
CC(C)(CO)NCc1cccc(OCc2ccc(Cl)cc2)c1,-26%,u,-17%,u,2%,-7%

# High-throughput results as filed in PubChem BioAssay.
